TRAIL sens C8: caspase-8 TRAIL sensitization; inhibition (viability loss, TRAIL sensitization), % at 10 µM; NB7+C8 cells + TRAIL, ATPlite viability luminescence; 360,000 compounds, 1% hits;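 active = compounds causing at least 50% loss of cell viability in the single-dose screen, relative to plate controls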
HSP90 refold inh: HSP90 refolding inhibition in rabbit reticulocyte lysate; inhibition, % at 5.6 µM; 290,000 compounds, 0.91% hits; AID 1789; luciferase refolding luminescence, 3 h;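 active = inhibition above the screen-wide mean plus 3 SD, computed separately per campaign, cut at about 16% in these data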;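 note: 0% = DMSO wells and 100% = 60 µM geldanamycin wells; inhibitors lower the luminescence because luciferase stays unfolded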
TROY NFkB inh: TROY signaling inhibition; 360,000 compounds, 0.98% hits; Q293 LMP1-TROYcd NF-kB luciferase reporter, 4 h; inhibition, % at 10 µM;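 active = compounds whose plate-normalised and pattern-corrected inhibition of the luciferase reporter signal at the single screening dose is 50% or more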
aSyn 5UTR inh: 5' untranslated region of α-synuclein, MLPCN primary screen. alpha-synuclein 5'UTR reporter, inhibitor activity. inhibition, % (tested at 7.5 µM). 300,000 compounds, 0.82% hits; in the data active = inhibition above about 60%;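 note: H4 neuroglioblastoma cells stably carrying SNCA 5'UTR luciferase fusion; 0% = DMSO wells and 100% = positive control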
TWEAK-Fn14 inh: inhibitors of TWEAK-Fn14 interaction signaling | 360,000 compounds, 2% hits | TWEAK-stimulated Fn14 reporter cells, luciferase luminescence, 8 h | inhibition, % at 10 µM; in the data active = inhibition above about 50%
HIF-2a inh: HIF-2a inhibition; 786-0 RCC cells HIF-2a reporter, luciferase luminescence, overnight; inhibition, % at 18.8 µM; 360,000 compounds, 0.72% hits; AID 624352;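 active = inhibition of the luminescence signal of 40% or more relative to plate controls, in a single-dose primary screen at 18.75 µM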
* = called active by the depositor; x = no result given. Shown are actives, neighbours in structure and some others; about 3.9% of the full set was active somewhere.

SMILES | TRAIL sens C8 | HSP90 refold inh | TROY NFkB inh | aSyn 5UTR inh | TWEAK-Fn14 inh | HIF-2a inh
COc1ccc2nc(C)cc(Sc3nc4ccccc4s3)c2c1 | 26.1 | 7.0 | 35.2 | 5.3 | 88.3* | 33.0
CCCc1cc(=O)oc2cc(OCc3nn[nH]n3)ccc12 | 0.8 | 3.0 | 16.6 | -12.7 | 18.5 | 15.5
CSc1ncccc1C(=O)OCC(=O)Nc1ccc2c(c1)OCO2 | -3.3 | 1.7 | -26.4 | -8.9 | -15.9 | 9.7
COCCCn1c(SCC(=O)Nc2ccc3c(c2)OCCO3)nnc1-c1ccoc1C | -3.8 | -3.4 | 16.4 | -14.2 | 63.7* | 18.6
OC[C@@H]1CN(Cc2ccccc2)C[C@H](n2cnc3c(Nc4ccccc4)ncnc32)O1 | -5.6 | x | -16.6 | x | 13.2 | 3.5
CCCCN1C(=O)C2(OCCCO2)c2cccc(C)c21 | 1.6 | 2.0 | 2.2 | 10.7 | 100.4* | 13.3
O=C(Nc1ccccc1Cl)c1cc2ccccc2o/c1=N\O | 6.8 | 2.2 | -14.3 | -121.3 | -15.9 | -191.8
CCCCCCOc1ccc(C(=O)NCCCn2ccnc2)cc1 | 8.6 | -0.9 | -17.1 | -38.5 | 10.3 | -29.2
COCCn1c(SCC(=O)Nc2ccc(F)cc2)nc2c(c1=O)SCC2 | -18.6 | x | 9.9 | x | -4.2 | -5.3
C=CCn1c2ccccc2c(=O)c2cc(C#CC[C@@H](C)O)ccc21 | 52.5* | x | -121.6 | x | -132.3 | -297.3
Clc1ccc(NN(Cc2ccncc2)c2ccc(Cl)cc2)cc1 | 15.8 | x | -25.8 | x | 7.0 | -54.8
CC(C)(C)OC(=O)CC[C@@H](C(=O)NCCCCCCCCCCC(=O)N1CCN(C(=O)OC(C)(C)C)CC1)n1cc(CCCCCNC(=O)OC(C)(C)C)nn1 | 7.9 | x | -14.2 | x | 13.3 | -12.9
COc1cc(NS(=O)(=O)c2ccc(C)cc2)c2ncccc2c1 | 15.6 | 5.7 | 27.6 | 68.6* | 107.3* | 18.0
COc1cc(CNc2ccc3[nH]c(=O)[nH]c3c2)ccc1OCc1ccccc1Cl | 22.7 | -2.4 | -17.1 | -46.8 | 53.4* | -106.1
O=C(C[C@@H]1CC[C@@H](NC(=O)Nc2cccc(F)c2)[C@@H](CO)O1)NCC1CCCCC1 | 28.1 | x | x | x | x | 10.0
COc1ccc(NC(=O)C(c2ccc(C(F)(F)F)cc2)n2c(=O)c(-c3cc4ccccc4[nH]3)nc3ccccc32)cc1 (configuration not stated) | 4.7 | x | x | x | x | -18.4
COc1ccccc1CCC(=O)Nc1ccc(S(=O)(=O)Nc2ncccn2)cc1 | 12.2 | x | -4.8 | x | -7.4 | 8.5
N#Cc1c(-c2cccs2)nc(SCc2ccc(Cl)cc2)[nH]c1=O | 3.8 | 0.2 | 74.0* | 34.7 | 13.9 | 14.1
COc1cc2c(cc1OC)C(C)N(C(=O)c1cc(C)on1)CC2 (configuration not stated) | 10.1 | -0.4 | 41.7 | 97.1* | -5.9 | 29.7
CC(C)CC(=O)Nc1ccc(-c2nc3ccccc3c(=O)[nH]2)cc1 | 37.1 | 2.6 | 15.3 | -46.8 | 60.8* | -165.5
CC(=O)N1CCOc2ccc(S(=O)(=O)Nc3ccc(Cl)cn3)cc21 | 3.6 | -2.3 | 53.6* | -2.4 | 0.9 | 10.2
COc1cccc2c1OCC(C(=O)O)C2 (configuration not stated) | -13.8 | 3.0 | 3.6 | 16.5 | 0.6 | 10.2
Oc1ccccc1/C=N/NC(=S)NCCc1ccccc1 | 13.4 | -5.2 | 4.8 | -52.0 | 93.5* | -156.3
COc1ccc(C2c3[nH]c4ccccc4c3CCN2Cc2cccn2-c2ncccn2)cc1C (configuration not stated) | 14.6 | 4.8 | 71.2* | -32.1 | 56.3* | -107.8
Nc1ccccc1SCC(=O)Nc1ccc2c(c1)OCCO2 | 1.9 | -5.0 | 57.9* | -88.6 | 67.7* | -139.5
SMILES | TRAIL sens C8 | HSP90 refold inh | TROY NFkB inh | aSyn 5UTR inh | TWEAK-Fn14 inh | HIF-2a inh
NC(CSC(c1ccccc1)(c1ccccc1)c1ccc2c(c1)OCO2)C(=O)O (configuration not stated) | 5.7 | x | -22.0 | x | -29.1 | -27.9
Cc1cc(N2CCN(Cc3cn(C)nc3-c3ccccc3F)CC2)cc(C)n1 | 13.0 | 0.2 | 18.0 | 90.9* | 4.8 | 18.1
Cc1nc2c(o1)C(=O)c1ccccc1C2=Nc1ccccc1 | 94.6* | x | 10.5 | x | 94.7* | 8.0
COc1ccc(-c2coc3cc(OC(C)=O)ccc3c2=S)cc1 | 13.2 | x | -42.4 | x | -4.7 | -300.5
O=C1C(Cl)=C(N2CCOCC2)C(=O)N1c1ccccc1F | -1.1 | 1.2 | 6.4 | -2.6 | 70.1* | 6.5
Nc1ncnc2oc(-c3ccco3)c(-c3ccco3)c12 | 3.2 | 1.6 | -6.0 | 40.3 | 76.5* | -16.1
CCC1(O)C(=O)OCc2c1cc1n(c2=O)Cc2cc3c(N)cccc3nc2-1 (configuration not stated) | 7.1 | x | 72.0* | x | 72.1* | 36.6
COc1ccccc1C(O)c1ncc(-c2cccc(C(F)(F)F)c2)[nH]1 (configuration not stated) | -1.9 | x | 6.0 | x | 8.6 | 15.7
COC(=O)c1sccc1NC(=O)c1cc(-c2ccc(C)cc2)nc2ccccc12 | 18.2 | 3.1 | -12.8 | 23.2 | 98.3* | -3.4
Nc1ccccc1Nc1cccc(C(F)(F)F)c1 | -5.0 | -3.5 | 18.6 | -51.7 | 50.3* | 21.3
C[C@@H]1CN([C@@H](C)CO)C(=O)CCCn2nncc2CO[C@H]1CN(C)Cc1cccc(C(F)(F)F)c1 | -2.7 | x | -11.3 | x | 7.3 | 8.2
O=S(Cc1ccc(Br)cc1)Cc1nnc(SCc2ccc(Cl)cc2)n1-c1ccccc1 (configuration not stated) | 8.0 | 0.0 | 31.2 | 36.0 | 55.4* | -1.7
O=C1c2cccc3c(N4CCCCC4)ccc(c23)C(=O)N1c1ccc(Cl)cn1 | x | -1.9 | x | x | x | x
C=CCN=C1NN=C(c2cc(C)n(CC=C)c2C)CS1 | 51.5* | 5.2 | 14.3 | 51.8 | 46.6 | 58.1*
CCOc1ccc2c(c1)OC1(CCC(C)C1)CC2=O (configuration not stated) | -15.6 | x | -4.8 | 30.0 | 0.3 | 1.7
O=C1c2ccccc2C(c2nnnn2-c2ccc3c(c2)OCCO3)N1Cc1cccc(F)c1 (configuration not stated) | 14.7 | x | 1.1 | x | -1.5 | -6.5
N#C/C(=C\c1ccc([N+](=O)[O-])cc1)c1ccccn1 | 11.1 | 3.2 | -76.4 | -120.9 | -30.4 | -231.0
CCOc1ccc(S(=O)(=O)Nc2cc(SCC(=O)O)c(O)c3ccccc23)cc1 | 34.6 | 3.6 | 54.5* | 48.5 | 31.6 | 0.2
Cc1ccc(Cc2nc(-c3ccccn3)no2)cc1 | 20.3 | 4.6 | -22.0 | -94.6 | 26.6 | -138.4
CCC(=O)Nc1cc2nn(-c3ccccc3)nc2cc1Cl | 64.2* | -3.7 | 10.0 | 2.3 | 51.8* | -147.0
O=C(O)CNc1nc(NCc2ccc(Cl)cc2)ccc1[N+](=O)[O-] | 6.4 | x | -7.5 | x | -14.9 | 5.7
O=C1CC(N2CCN(c3ccccc3)CC2)C(=O)N1c1ccc2c(c1)OCCO2 (configuration not stated) | -9.8 | 0.3 | 51.4* | x | 29.5 | 4.5
Nc1nc(Sc2ccc([N+](=O)[O-])c3nonc23)c2[nH]cnc2n1 | 75.2* | x | -7.0 | x | 32.3 | 37.9
COc1cccc(-n2nnnc2S(C)(=O)=O)c1 | -0.2 | 2.8 | 29.1 | 10.3 | 16.4 | 87.3*
CCN(CC)C(=O)C1CCCN(c2ncnc3c2cnn3-c2ccc(Cl)cc2)C1 (configuration not stated) | 4.7 | 5.8 | 63.0* | 48.0 | 70.6* | 50.1*

Compound activity deposited in PubChem BioAssay by several laboratories.
